The source of these data is PubChem BioAssay (NCI).

Compounds without any hit were thinned out: in the full panel of roughly 83,000, 20% have a hit.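 48-hour exposure, single concentration, 96-well plates; percent growth endpoint where 0 means no net growth. Active: below 10.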 Unmarked numbers belong to inactive results. Active and inactive are the calls of the source.

Holding throughout (assay): NCI-60 one-dose screen, 48 h (100 = growth as untreated, 0 = no growth, -100 = all killed)
Common to all, as to settings: 10 µM unless noted

Experiment [1] concerns NCI-H23 lung.
For experiment [2], the system named is NCI-H226 lung.
The subject of experiment [3] is NCI-H322M lung.
Experiment [4] has as its system HOP-62 NSCLC.
Experiment [5] has as its system NCI-H460 lung.
In experiment [6] the test system is HOP-92 NSCLC.
Experiment [7] deals with NCI-H522 lung.
For experiment [8], the system named is A549/ATCC NSCLC.
In experiment [9] the test system is 786-0 renal.
Experiment [10] deals with COLO 205 colon.

Take `Cc1ccc(/C=C2\CN(C(=O)CCN3CCC(=NO)CC3)C/C(=C\c3ccc(C)cc3)C2=O)cc1`: the growth in experiment [1] is 7.62% (active); in experiment [2], 81%; in [3], 16.8%; in [4], 46.9%; in experiment [5], -42.5% (active); in experiment [6] it was 72.2%. The growth in experiment [7] is -28.6% (active); in experiment [8], 50.8%; in experiment [9], -15.5% (active); in experiment [10] it was -35.4% (active).

As to `CCN(CC)CCC(CNc1c2ccc(Cl)cc2nc2ccc(OC)cc12)c1ccccc1` (stereo not given), the growth was 34.1% in experiment [1]; 13.9% in experiment [2]; 17.5% in experiment [3]; -49.8% (active) in [4]; -39.6% (active) in experiment [5]; -1.53% (active) in experiment [6]. Further, the growth in experiment [7] was -81% (active); in experiment [8] it was -62.4% (active); in [9] it was -85% (active); in experiment [10] it was -91.9% (active).

`CCCCCCCCCCCC(=O)NCCC[N+](C)(C)CC(=O)[O-]`: the growth in experiment [1] was 93.2%; in experiment [2], 93.8%; in experiment [3], 96.6%; in experiment [4], 97.3%; in experiment [5], 104%; in experiment [6] it was 79.1%. Moreover, the growth in experiment [7] is 80%; in experiment [8], 105%; in experiment [9], 93.5%; in experiment [10], 88.7%.

As for `Nc1nc(=O)c2ccccc2s1`, the growth in [1] is 109%; in experiment [2], 112%; in [3], 108%; in experiment [4], 98.2%; in experiment [5], 115%; in experiment [6], 94.5%. The growth in experiment [7] is 122%; in experiment [8] it was 111%; in experiment [9], 103%; in [10], 107%.

As for `Cc1cc(C2=NNC(=O)Cc3cc4c(cc32)OCCO4)cc(C)c1N`, the growth in [1] is 44.2%; in experiment [2], 75.1%; in experiment [3] it was 44.9%; in [4] it was 37.4%; in [5], 17.6%; in experiment [6], 69%. The growth is -20.1% (active) in [7], 50.7% in experiment [8], 32.5% in experiment [9] and 9.99% (active) in [10].

Regarding `O=C(Nc1ccncc1)C(=O)c1cn(S(=O)(=O)c2ccc(Oc3ccccc3)cc2)c2ccccc12`, the growth in experiment [1] was 77.5%; in experiment [2], 103%; in [3] it was 94.4%; in experiment [4] it was 88%; in [5] it was 72.1%; in experiment [6] it was 71.6%. The growth is 87.4% in [7], 71.8% in experiment [8], 89.2% in experiment [9] and 107% in experiment [10].

As to `CC(C)(C)NCCC(O)c1cc2c(Cl)cc(Cl)cc2c2cc(C(F)(F)F)ccc12` (stereo not given), the growth is -78.6% (active) in experiment [1]; -73.8% (active) in experiment [2]; -54.2% (active) in experiment [3]; -87.1% (active) in experiment [4]; -73.6% (active) in experiment [5]; -62.1% (active) in experiment [6]. Moreover, the growth in experiment [7] was -81.8% (active); in experiment [8], -88.2% (active); in [9] it was -65.5% (active); in experiment [10], -87.3% (active).

Take `CC12CCCC(CC(=O)c3[nH]c4ccccc4c31)C2` (stereo not given): the growth is 33.5% in experiment [1]; 60.8% in [2]; 35.7% in [3]; 28.2% in [4]; 7.52% (active) in experiment [5]; 47% in [6]. Also, the growth is 2.33% (active) in [7], 27.7% in experiment [8], 41.4% in [9] and 7.12% (active) in experiment [10].

Regarding `COc1c2occc2c(OC)c2c(=O)c(-c3cc(-c4ccc(F)cc4)c(C#N)c(N)n3)c(C)oc12`, the growth was 36.1% in [1]; 72.1% in [2]; 40.3% in experiment [3]; 27.9% in experiment [4]; 24.9% in experiment [5]; 30.6% in experiment [6]. The growth is 49.4% in experiment [7], 25.2% in [8], 51.2% in experiment [9] and 27.2% in experiment [10].
